Source: PubChem
Glioma ERSR ind: qHTS for Inducers of the Endoplasmic Reticulum Stress Response (ERSR) in Human Glioma: qHTS; U87-MG GRP78 promoter luciferase reporter, 16 h; actives 0.02% (n = 420,000); Potency, µM, for inactives: at the top dose activation, actives largely listed as activators; further: potency means the concentration at half of the fitted maximal effect; series mostly up to about 76 µM; % of control where 0% means no effect; nearly all actives have a fitted effect of over 35% in size
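Stably transfected U87-MG glioma cells carrying a GRP78-based luciferase sensor; 16 h compound incubation. Luminescence end-point read 10 min after Bright-Glo addition at room temperature.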
TSHR antagonist: Antagonists of the Thyroid Stimulating Hormone Receptor: HTS campaign. Thyrotropin receptor (Homo sapiens), P16473. actives 0.2% (n = 330,000). TSHR-expressing cells, TSH-stimulated cAMP HTRF, 2 h; active compounds read low. activity change, negative = inhibition, % at 11.5 µM;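 active means activity change below a set negative limit, meaning inhibition stronger than a set level, cut at about -70% in these data; inconclusive means activity change between two set negative limits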; further: on the % scale 0 is the no-effect control and ±100 the full control effect
Target sequence (P16473 whole entry, looked up): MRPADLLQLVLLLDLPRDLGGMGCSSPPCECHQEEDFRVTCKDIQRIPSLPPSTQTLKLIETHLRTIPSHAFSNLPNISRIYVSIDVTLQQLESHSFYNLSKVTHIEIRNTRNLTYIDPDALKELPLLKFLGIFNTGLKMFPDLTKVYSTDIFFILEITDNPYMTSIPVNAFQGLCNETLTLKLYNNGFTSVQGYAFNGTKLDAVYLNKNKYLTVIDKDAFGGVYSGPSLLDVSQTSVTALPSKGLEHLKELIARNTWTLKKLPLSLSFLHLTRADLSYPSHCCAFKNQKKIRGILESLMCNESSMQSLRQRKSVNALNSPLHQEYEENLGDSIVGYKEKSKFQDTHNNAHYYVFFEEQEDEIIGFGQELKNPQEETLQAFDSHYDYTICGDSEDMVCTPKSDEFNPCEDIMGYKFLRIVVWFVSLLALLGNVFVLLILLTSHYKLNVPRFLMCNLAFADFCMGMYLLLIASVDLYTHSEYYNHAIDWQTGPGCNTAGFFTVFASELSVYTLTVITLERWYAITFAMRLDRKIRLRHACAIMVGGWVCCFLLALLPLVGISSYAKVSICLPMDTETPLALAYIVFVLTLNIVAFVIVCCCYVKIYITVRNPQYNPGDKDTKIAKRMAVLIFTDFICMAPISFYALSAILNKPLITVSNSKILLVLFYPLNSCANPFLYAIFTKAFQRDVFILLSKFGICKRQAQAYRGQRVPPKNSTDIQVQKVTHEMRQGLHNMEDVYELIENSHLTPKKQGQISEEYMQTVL
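Competitive HTRF cAMP read-out (cryptate anti-cAMP antibody, cAMP-d2; 30 min, room temperature) in freshly harvested TSHR cells. Compounds added before TSH at EC80 (4nM final), followed by 2 hours' incubation at 37 deg C.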
RGS4 inh: Inhibitors of Regulator of G Protein Signaling (RGS) 4: qHTS | actives 0.039% (n = 390,000) | Potency, µM (highest dose often 114 µM), for inactives: at the top dose activity change, negative = inhibition, hits mostly inhibitors | Regulator of G-protein signaling 4 (Homo sapiens), P49798 | Transcreener GDP fluorescence polarization, RGS4-accelerated GTP hydrolysis; further: potency means the concentration at half of the fitted maximal effect; on the % scale 0 is the no-effect control and ±100 the full control effect; nearly all actives have a fitted effect of over 75% in size
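MLSMR compounds (23 nl, pin-transferred) preincubated 10 min at room temperature with a 500nM (2x) first reagent, then RGS4 at 900nM (2x) plus Transcreener GDP mix added; fluorescence polarization (620/688 nm) read before and after 90 min at 30 °C.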
LDHA block: qHTS assay for inhibitors of human lactate dehydrogenase; actives 0.15% (n = 480,000); activity change, % (values are at about 110 or 230 µM); purified LDHA, NADH/diaphorase-resazurin fluorescence; active compounds read low; AID 1347041, 2019; in the data active means activity change below about -30%; inconclusive means mostly about -25% to -30%;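 further: plate controls were DMSO wells for no effect and wells without enzyme for full effect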
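LDH5 2 nM; NADH 0.06 mM, pyruvate 0.2 mM; 200 mM Tris pH 7.4, EDTA, Tween-20; 5 min RT. Detection: diaphorase 0.133 mg/mL + resazurin 37 µM, fluorescence ex540/em590 at 0 and 20 min; normalized to enzyme-free and DMSO wells.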
pAkt inh: HTS Assay for Inhibitors of Akt Phophorylation: Primary Screen; Neuro2A IGF-stimulated pAkt S473 HTRF, 20 min; active compounds read low; activity change, % for hits at 50 µM; actives 0.32% (n = 360,000); AID 651550, 2012; in the data active means activity change below about -80%; inconclusive means mostly about -51% to -80%; further: on the % scale 0 is the no-effect control and ±100 the full control effect
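Single-point screen (50 µM final compound) in Neuro2A cells stimulated 20 min with 6 nM IGF at 37 deg C. After lysis, Ser473-phosphorylated Akt read by HTRF (ex 330 nm, em 615/665 nm) as the 665/615 ratio.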
TCR act: Activators of T cell receptors: qHTS campaign | Potency, µM (titrated, usually from 9.22 µM), for the others: top-dose activation of IL-2 secretion, actives largely listed as activators | AID 504894, 2011 | 330,000 tested, under 10 active | primary human leukocytes, anti-CD3, IL-2 HTRF, 48 h; further: % of control where 0% means no effect
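48 hr co-incubation of compounds, a-CD3 beads and primary human leukocytes; IL-2 quantified homogeneously by HTRF with anti-IL-2 K and d2 conjugates.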
Starred values were filed as active, the others as inactive; i = inactive; ? = inconclusive; nt = no result shown; ! = repeats disagree; [ ] = dose if it differs, or a comment. In the library only some 0.55% were active in any assay of this set; here they are far more common. Unless noted, the call rests on the fitted dose curve; in most records, active means well fitted curve in the direction sought with a large enough effect; inconclusive means small, poorly fitted or top-dose-only effect, or another doubt; inactive means no such curve, though single readings can be large; an effect the other way counts as inactive or inconclusive.

SMILES	Glioma ERSR ind	TSHR antagonist	RGS4 inh	LDHA block	pAkt inh	TCR act
CCN(CC)CCCNC(=O)c1[nH]c(C)c(C(=O)NC2CCCCC2)c1C	-6.5%	-4.8	10.0%	-5.2	-83.2%*	-1.6%
N#Cc1nc(-c2ccccc2Cl)oc1N1CCCCCC1	nt	nt	nt	-12.2	nt	nt
C=CCn1c(Sc2nnc(C)s2)nc2c1c(=O)[nH]c(=O)n2C	-3.4%	6.3	-29.9%	-9.8	-124.5%*	-4.4%
COCCN1CCn2c(nc3cc(NC(=O)NC4CCCCC4)ccc32)C1	-2.8%	5.6	-9.0%	13.7	i	nt
COc1cc(/C=C/C(=O)c2ccc3c(c2)OCO3)cc(OC)c1OC	28.2µM*	-6.9	-11.3%	-2.2	i	-7.4%
O=C1CC(c2ccco2)CC2=C1C1c3ccccc3C(=O)N1c1ccccc1N2 (stereo not given)	28.2µM*	2.7	-36.4%	-5.8	i	2.2%
COc1ccc(OC)c(NC(=O)CSc2nc3[nH]c(=O)[nH]c(=O)c3s2)c1	2.5%	nt	-44.4%	-1.0	i	5.2%
CN1CCN2c3ccccc3Cc3ccccc3C2C1 (stereo not given)	35.5µM*!	-25.1	25.0%[56.9 µM]	-3.1	i	5.8%
COC(=O)Cc1cc(=O)n(-c2nc3ccccc3[nH]2)[nH]1	-3.9%	-12.5	-1.5%	-40.0*	i	-0.4%[46.1 µM]
CCc1cc(OCCN(C)C)ccc1Cl	-7.6%	-3.7	-5.1%	-35.2*	i	-1.6%
O=c1[nH]cccc1NS(=O)(=O)c1ccc(Cl)c(C(F)(F)F)c1	nt	nt	nt	76.4	nt	nt
COc1ccccc1Cc1c(-c2ccc(F)cc2)nc2c(C)cc(Br)cn12	35.5µM*	nt	nt	-5.6	i	nt
Cc1ccc(-n2cc3c(-c4cccc(Br)c4)nnc(C)c3n2)cc1	-6.7%	-22.2	4.3%	-0.3	-102.5%*	-4.6%
Cc1cc(C)cc(N(CC(=O)Nc2ccc(-c3nc4ccc(C)cc4s3)cc2)S(C)(=O)=O)c1	-0.1%	-17.2	-5.1%	-4.5	i	3.6%
Cc1ccc(Nc2cc(C)nc3ccc(C)cc23)cc1	-3.1%	-95.7*	15.1%	-0.4	i	3.4%
COc1ccccc1NC(=O)NC1(C(=O)N2CCCCC2)CCCCC1	-3.8%	-74.6*	19.9%	-3.6	i	5.9%
CCOC(=O)c1cc2cc(C(C)CC)ccc2[nH]1 (stereo not given)	nt	nt	nt	6.1	nt	nt
COc1cccc(/C=C2\Oc3cc(OS(C)(=O)=O)ccc3C2=O)c1	nt	nt	nt	5.2	nt	nt
COC(=O)/C=C/C(=O)Nc1cc(Cl)ccc1O	nt	nt	nt	8.9	nt	nt
COc1ccc(OC)c(/C=N/NC(=O)CN2CCSCC2)c1	-3.1%	-4.7	-5.1%	-14.8	i	-1.1%[46.1 µM]
Cc1ccc(C(=O)Nc2sc3c(c2C#N)CCCCC3)cc1C	6.0%	-8.6	-38.0%	-0.8	-95.2%*	1.1%[46.1 µM]
Cc1c(C(=O)OCC(=O)c2c(N)n(CC(C)C)c(=O)n(C)c2=O)oc2ccccc12	-5.9%	-5.7	25.8%[11.4 µM]	-5.8	i	2.5%[46.1 µM]
O=C(COc1ccc2c(c1)OCO2)Nc1ccc2c(c1)oc1ccccc12	-2.8%	1.6	0.1%	1.0	-96.1%*	-0.5%
COC(=O)CN1C(=O)COc2ccc(S(=O)(=O)N3CCCC3)cc21	-1.3%	-134.6*	-17.5%	0.1	i	-6.2%
O=C(NCc1cccs1)N[C@@H](Cc1ccccc1)C(=O)O	1.1%	-0.4	0.8%	1.2	i	-4.7%
SMILES	Glioma ERSR ind	TSHR antagonist	RGS4 inh	LDHA block	pAkt inh	TCR act
COc1ccc2nc(-c3ccc4c(c3)OCO4)cc(C(=O)NCCN3CCOCC3)c2c1	nt	nt	nt	23.2	nt	nt
Cc1ccc(NS(=O)(=O)c2ccc(C(=O)N3CC(C)CC(C)C3)cc2)cc1 (stereo not given)	39.8µM*	6.8	-17.7%	2.2	i	-10.0%
COC(=O)[C@H](Cc1ccccc1)NC(=O)NCc1cccs1	-1.2%	-2.3	-1.6%	-2.3	-93.7%*	3.6%
CCN(CC)S(=O)(=O)c1ccc(-c2nnc(SCC(=O)Nc3nnc(C)s3)n2CC)cc1	-3.9%	-3.4	-21.3%	1.5	-111.5%*	-24.3%
Cc1[nH]c2ccccc2c1C(=O)/C(C#N)=C\c1c(Cl)cccc1Cl	nt	nt	nt	7.1	nt	nt
COc1cc(/C=N/NC(=O)c2ccncc2)ccc1OC(=O)c1ccc([N+](=O)[O-])cc1	-0.9%	-11.1	25.2%	-2.1	-106.7%*	-4.1%
COc1ccc(NC(=O)CSc2ncnc3c2cnn3CCc2ccccc2)cc1	0.7%	-3.0	10.7%	-8.1	-132.1%*	-1.1%
N/C(=C\C(=O)/C=C/c1cccs1)C(Cl)(Cl)Cl	nt	nt	nt	3.3	nt	nt
COc1ccc(-c2nc(C#N)c(NCc3ccc4c(c3)OCO4)o2)cc1	nt	nt	nt	1.1	nt	nt
CCC1CN(C(=O)NCc2ccccc2)c2ccccc2O1 (stereo not given)	-5.4%	-71.5*	-0.3%	-2.1	i	5.0%
CC(CCC(C)[n+]1cccc(Br)c1)[n+]1cccc(Br)c1 (stereo not given)	-1.7%	nt	nt	-30.5*	nt	nt
O=C(COc1ccc2ccccc2c1)Nc1cnc2ccccc2c1	nt	nt	nt	-32.6*	nt	nt
CC(=O)Nc1cccc(-c2csc(Nc3cccc(O)c3)n2)c1	nt	nt	nt	11.9	nt	nt
CCOC(=O)c1[nH]c2cc(OC)c(OC)cc2c1NC(=O)c1ccc2c(c1)OCO2	-7.1%	-74.6*	2.0%	0.6	i	-0.4%
CC12CC3(C)CC(C(=O)O)(C1)CC(C(=O)O)(C2)C3	nt	nt	nt	5.3	nt	nt
O=C(CSc1nnc(-c2ccncc2)n1Cc1ccccc1)NC1CCCc2ccccc21 (stereo not given)	-5.8%	3.5	-3.3%	-6.6	i	-6.3%[46.1 µM]
CCCCC(=O)Nc1nnc(C)s1	3.7%	4.7	-11.8%	-5.7	i	5.9%
Cc1ccc(-c2nsc(NC(=O)c3oc4ccc(Cl)cc4c3C)n2)s1	nt	nt	nt	-16.9	nt	nt
Brc1cccc(-c2nc3cc4c(cc3[nH]2)OCCO4)c1	nt	nt	nt	-1.4	nt	nt
CS(=O)(=O)/C(C#N)=C\c1ccc(-c2ccccc2)cc1	nt	nt	nt	9.0	nt	nt
CN(CC(=O)NC(C)(C)C)C(=O)c1ccc2ccccc2n1	nt	nt	nt	-32.5*	nt	nt
C(=NOCc1ccccc1)c1ccncc1	2.6%	nt	5.0%	-2.6	i	-2.0%
O=C(Nc1nccs1)c1cc(S(=O)(=O)N2CCOCC2)ccc1Cl	-4.1%	1.5	-28.5%	-2.5	i	-6.0%
